In PubChem BioAssay (NCATS):
Several values for one entry are separate records, joined by “and”; a condition that tells them apart may be missing. Equal entries are not always repeated. Records with an inconclusive call do not appear. Values without a mark were called inactive. Activity calls are given as the source filed them. Calls come from the whole dose curve; as a rule, active = well fitted inhibition curve with a large enough effect; inconclusive = small, poorly fitted or top-dose-only effect; inactive = flat fitted curve, though single readings scatter.

Tested on: KB-3-1
Assay: Cytotoxic Profiling of Annotated Libraries Using Quantitative High-Throughput Screening (AID 1296008); note: nearly all actives have a fitted effect of over 60% in size
Settings: Five cell lines viability, CellTiter-Glo ATP luminescence, 48-72 h; max response: hits give low values
How it was run: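 Compounds were pin-transferred onto cells and incubated 48 or 72 hr at 37 degree Celsius, 95% humidity. CellTiter-Glo was added, plates sat 10 min at room temperature, then ATP-coupled luminescence was imaged as the viability read-out.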
% is set by controls: 0 for no effect and ±100 for the full control effect; potency is the fitted concentration of half-maximal effect.

Structure (SMILES) | max response | Potency
CNC(C)CCC=C(C)C (stereo not drawn) | -7.11% | 
CC(C)CCC[C@@H](C)[C@H]1CC[C@H]2[C@@H]3CC=C4C[C@@H](O)CC[C@]4(C)[C@H]3CC[C@]12C | -10.6% | 
O=C1C2CC3CC1CC(O)(C3)C2 | 2.59% | 
CNC(=O)c1c(I)c(C(=O)NCC(=O)Nc2c(I)c(C(=O)O)c(I)c(C(=O)NCCO)c2I)c(I)c(N(C)C(C)=O)c1I | 10% | 
O=C(/C=C/c1cccc(F)c1)NC1CC1 | -16.5% | 
CCN(CC)CCCC(C)Nc1cc(/C=C/c2ccccc2Cl)nc2cc(Cl)ccc12 (stereo not drawn) | 0.54% | 
OC[C@H]1O[C@@](CO)(O[C@H]2O[C@H](CO)[C@@H](O)[C@H](O)[C@H]2O)[C@@H](O)[C@@H]1O | 8.24% | 
CC1CS(=O)(=O)CCN1/N=C/c1ccc([N+](=O)[O-])o1 (stereo not drawn) | 1.84% | 
CC(C)=CCC/C(C)=C/CC/C(C)=C/CC/C(C)=C/CC1=C(C)C(=O)c2ccccc2C1=O | 5.32% and -12.9% | 
F[Si-2](F)(F)(F)(F)F | 6.45% | 
Cc1cc(-c2ccc(N=Nc3c(S(=O)(=O)O)cc4cc(S(=O)(=O)O)cc(N)c4c3O)c(C)c2)ccc1N=Nc1c(S(=O)(=O)O)cc2cc(S(=O)(=O)O)cc(N)c2c1O |  | 9.2 µM (active)
O=C(O)CCC/C=C\C[C@@H]1[C@@H](/C=C/[C@@H](O)COc2cccc(Cl)c2)[C@H](O)C[C@@H]1O | -2.7% | 
CCOC(=O)[C@@H](N)CS | -7.89% | 
